# Test results from ChEMBL document CHEMBL3988442, “University of Dundee, Small-Polar-MMV Screening Library” (2021).
# Where “and” joins values, the source holds several entries; their conditions need not be identical. Equal entries are not always repeated. Among all 38,000 compounds or so, about 1,200 (3.2%) showed an effect of 50% or more. The median lay at about -58%. Many of the other results were omitted from the sample, so strong results are more common in it than they were.
# Test system: Plasmodium falciparum
# Test: Calibr Malaria Delayed Death Assay SOP
# Type: functional, organism-based
# Set-up: scale not given: in the data most compounds retested in dose-response had high values
# Details: concentration 4.99e-06 (unit not given; other assays of the set use mol/L)
Structure (SMILES),Percent Effect [%],Percent Effect (4.99 µM)
Cc1ccc(C(C)NCc2cn(CCC(N)=O)c3ccccc23)cc1C (configuration not stated),82.29,
FC(F)(F)c1ccc2nc([C@H]3CCN(C4CCCCC4)C3)[nH]c2c1,83.6,
Cn1ccnc1CN1CCC2(CC1)CN(c1ccccn1)CCO2.O=C(O)C(F)(F)F.O=C(O)C(F)(F)F,-263.3,
Cc1ncsc1-c1nnc(C2CCN(Cc3ccccc3Cl)CC2)o1,-108,
CO[C@@H]1CCN(Cc2ccoc2)[C@H]1Cc1ccccc1.O=C(O)C(F)(F)F,59.96,
O=C(c1ccc(F)c(Br)c1)N1CCCN2CCCC2C1 (configuration not stated),22.61,
CC(Cn1cncn1)NCCN1CCc2ccccc21 (configuration not stated),-79.84,
CN(C)C(=O)C1(Oc2ccc(Cl)cc2)CCNCC1,48.49,
Cc1nc(CN2CCCCC2Cn2cccn2)nc2ccccc12 (configuration not stated),70.28,
Cc1ncnc2c1CCN(C(=O)Cc1ccccn1)CC2.O=C(O)C(F)(F)F,-129.8,
COCCN1CCCCC12CC(=O)N(c1cccc(C#N)c1)C2.O=C(O)C(F)(F)F (configuration not stated),-143.4,
Cc1cc(N2CCCC2)nc(N(C)CCO)c1C#N,-125.9,
CCN1CCn2c(-c3cccc(F)c3)cnc2C12CCN(C(C)=O)CC2.O=C(O)C(F)(F)F,-93.41,
COc1cccc(C2CCCN2C(=O)NCCCn2cccn2)c1 (configuration not stated),-100.5,
CC(NCC(=O)Nc1ccc(N2CCCCCC2)cc1)c1cccs1 (configuration not stated),21.94,
CCn1ncnc1C(C)Nc1cc(C)c2ccc(SC)cc2n1 (configuration not stated),-98.68,
O=C(Nc1cccnc1)C1Cc2nc(-c3ccsc3)sc2N1CC1CC1.O=C(O)C(F)(F)F (configuration not stated),-160.3,
CN1C(Cn2cccn2)C[C@@H]2CN(Cc3cccnc3)CC[C@@H]21.O=C(O)C(F)(F)F.O=C(O)C(F)(F)F.O=C(O)C(F)(F)F.O=C(O)C(F)(F)F (some centres not stated),11.1,
CCCc1nc(N2CCSCC2)c2c(n1)c(C)nn2CC,-63.17,
CNS(=O)(=O)c1cccc(C(C)NCc2ccc(C)o2)c1 (configuration not stated),21.13,
Cc1cc(S(=O)(=O)N2CCC(S(C)(=O)=O)C2)ccc1F (configuration not stated),-26.98,
CC1(C)CN(C(CNS(C)(=O)=O)c2ccc(Cl)cc2)CCO1 (configuration not stated),-25.75,
COCCC1(C(=O)O)CCCN(C(=O)c2cc(F)ccc2OC)C1 (configuration not stated),-162.1,
CC(C)c1nn(C)c(N(C)C)c1CNC1CCOc2ccccc21 (configuration not stated),-13.52,
Cc1ccc2cccc(S(=O)(=O)N(C)C3CCCN(C)C3)c2n1 (configuration not stated),32.17,
CN1C(=O)C2(CCCN(C(=O)c3ccc(=O)n(C)n3)C2)c2ccccc21 (configuration not stated),-36.85,

Structure (SMILES),Percent Effect [%],Percent Effect (4.99 µM)
CC(=O)N1CCN(c2nc(C(F)(F)F)nc3sc(C)c(C)c23)CC1,-31.05,
CCN(C)CC1CCN(c2ncc(Br)cn2)C1 (configuration not stated),-58.14,
Cc1cnc(N2CCC(OCCN3CCCCC3)C2)nc1C (configuration not stated),23.23,
COCc1nn(C(C)C)c2c1CCN(Cc1ccc(C)o1)C2.O=C(O)C(F)(F)F,-30.71,
COc1ccc(CN2C[C@@H]3COC[C@@H](N4CCN(C)CC4)[C@@H]3C2)cc1.O=C(O)C(F)(F)F.O=C(O)C(F)(F)F.O=C(O)C(F)(F)F,72.48,
COC(=O)CN1CCN(c2nc3c(s2)c(C)nn3C)C(C)C1=O (configuration not stated),-95.69,
Cn1cc(CNCCOc2ccc(F)c(F)c2)c(-c2cccnc2)n1,53.44,
CN1CCCN(C[C@@H]2CN(C(=O)N3CCOCC3)C[C@@H]2CO)CC1,-70.22,
O=C(c1cnccn1)N1CCCC(c2cccc(-n3ccnc3)n2)C1 (configuration not stated),-38.64,
COc1cccc(CNCc2c(C)nc3sc(C)cn23)c1OC,20.21,
Cc1cc(NCC2CC(=O)Nc3ccccc32)nc(C)n1 (configuration not stated),-157,
CN1CCCc2cc(CNC(=O)c3ccncc3)ccc21,-23.61,
O=C1CCc2cc(-c3csc(CCN4CCOC4=O)n3)c(F)cc2N1,10.62,
Cn1cc(CN2CCCC(CCc3c(F)cccc3F)C2)cn1 (configuration not stated),78.37,
CCS(=O)(=O)CCNC(=O)NC(C)c1cc(C)sc1C (configuration not stated),-122.2,
O=C(CNC(=O)N1CCN(c2cccc(Cl)c2)CC1)Nc1ccccn1,-109.2,
CCc1nnnn1Cc1csc(N(C)C(C)=O)n1,-54.02,
Cc1[nH]c2ccc(CNC3CCN(Cc4ccccn4)CC3)cc2c1C,93.27,
c1ccc(CCCn2ccnc2-c2cn(C3CCNCC3)nn2)nc1,,-23.72% and -17.15%
CC(=O)N1CCCN(C(=O)NCc2cc[nH]n2)CC1,-10.61,
CN(CCCc1ccccc1)C(=O)c1ccccc1NCC(=O)O,-16.6,
c1cnn(CCNCc2cnc(N3CCCC3)nc2)c1,-23.83,
COCCCNC(=O)Cn1c(-c2cccc(Cl)c2)nc(C)cc1=O,-51.33,
CCN1CCC2(CC1)CC(NCc1ccncc1)c1ccccc1O2.O=C(O)C(F)(F)F.O=C(O)C(F)(F)F.O=C(O)C(F)(F)F (configuration not stated),77.69,
CN1CCN(c2ccc(NC(=O)c3cccs3)c(C(F)(F)F)c2)CC1,73.25,
CCn1c(N)nc2cc(C(=O)NCCc3ccccc3F)cnc21,-271.4,

Structure (SMILES),Percent Effect [%],Percent Effect (4.99 µM)
COc1cccc(CNC(C)Cn2cccn2)c1OC.Cl (configuration not stated),-25.91,
Cc1nc(-c2cccc(N3CCC(N4CCCC(C#N)C4)CC3)c2)cs1 (configuration not stated),-24.98,
Cc1nc(-c2nnc[nH]2)sc1C(=O)N1CCCC1c1cccs1 (configuration not stated),-86.12,
COc1ccccc1OCCC(=O)NC1CCc2nc(C)cn2C1 (configuration not stated),-82.15,
CCCc1nc(CN2CCCC2Cn2cncn2)no1 (configuration not stated),-44.73,
Cc1nc(CN2CCO[C@H]3[C@@H](Oc4ccccn4)CC[C@@H]32)cs1.O=C(O)C(F)(F)F.O=C(O)C(F)(F)F,-51.07,
Cc1nc(CN2CCCC(NCCOc3ccccc3)C2)no1 (configuration not stated),-60.44,
CCC(O)(CNCc1ncc[nH]1)c1ccc(Br)cc1 (configuration not stated),65.85,
CC(=O)Nc1cccc2c1ccn2CC(=O)Nc1n[nH]c(CC(C)C)n1,-107.2,
Cc1cc(N2CCCC(O)(CN(C)C)C2)c2cc3c(cc2n1)OCO3 (configuration not stated),79.58,
Cn1ncc2c1CCCC2NCc1cccc(OC2CCCC2)c1 (configuration not stated),2.699,
O=C(NS(=O)(=O)c1ccc(Cl)cc1F)c1cccc2c1OCCO2,-91.83,
CN(Cc1ccco1)[C@@H]1CN(Cc2ccoc2)C[C@@H]2CCCO[C@@H]21,59.2,
O=S(=O)(NCC(O)c1ccoc1)c1ccc(Br)s1 (configuration not stated),-179.3,
CC(C)c1ccc(C(=O)N2CCOCC2CC(=O)c2ccco2)cn1 (configuration not stated),-33.41,
CC(=O)NC1CCCN(C(=O)NCc2cccnc2N(C)C)C1 (configuration not stated),-14.71,
Cc1ccc(CS(=O)(=O)NCc2ccco2)cc1,-37.35,
CNC(=O)NCC1CCC2(CCN(C(=O)c3ccccn3)CC2)CO1.O=C(O)C(F)(F)F (configuration not stated),-170.4,
CCN1CCC2(C=C(C(=O)N(C)C)c3ccccc32)CC1.O=C(O)C(F)(F)F,-5.162,
OC(CN1CCOCC1)c1cc(Cl)ccc1Cl (configuration not stated),-41.91,
N#Cc1c(SCCN2CCOCC2)sc2c(O)cc(O)nc12,20.53,
CCc1nc(CN2CCCC(N(C)Cc3nc(C)c(C)o3)C2)no1 (configuration not stated),-5.85,
COCC1CCCN(C(=O)c2ccc(N(C)Cc3cnn(C)c3)nc2)C1 (configuration not stated),-103.7,
Cc1ccc2c(c1)C(NC(=O)N(C)C)CC21CCN(C)CC1.O=C(O)C(F)(F)F (configuration not stated),-16.75,
COC(=O)CNCC1(O)CCCN(Cc2cccc(F)c2F)C1=O (configuration not stated),-57.14,
CCNc1ncc2c(n1)CN(c1ccc(OC(F)(F)F)cc1)C2=O,14.47,

Structure (SMILES),Percent Effect [%],Percent Effect (4.99 µM)
O=S1(=O)c2ccccc2OCC2(CCN(CCO)CC2)CN1CC1CC1,76.86,
Cc1nccn1CCCn1c(=O)cnc2ccccc21,-30.97,
CC(C)CNC(=O)CNc1c(NCc2ccncc2)c(=O)c1=O,-63.87,
Fc1ccc(CN2CCOC(Cn3cncn3)C2)c2ncccc12 (configuration not stated),-95.84,
Cc1ccc(NC(=O)CN2CCC(OCC3CCCO3)CC2)c(C)c1 (configuration not stated),-25,
COc1ccc(C(=O)C2CCCN(Cc3ccncc3)C2)c(OC)c1 (configuration not stated),-20.34,
Cn1ccnc1CN1CCC(c2ccnc(-c3cccc(O)c3)c2)C1 (configuration not stated),27.57,
COc1ccc(-c2csc3c2c(N)nc(=O)n3CCCN(C)C)cc1,54.04,
CSCCC(=O)N1CCCC1c1nnc2n1CCCCC2 (configuration not stated),-119.3,
Cc1nc(CN2CCCC(NCc3ccc4ccccc4c3)C2)no1 (configuration not stated),-12.45,
Cc1cc(C)n(C2CCCN(C(=O)Cc3cccs3)C2)n1 (configuration not stated),-45.18,
Cc1cc(=O)[nH]c(=O)n1COCc1ccccc1,-164.1,
CC1CCN(c2nc3ncc4c(c3c(=O)[nH]2)CC(C)(C)CC4=O)CC1,-163.1,
CS(=O)(=O)NC[C@H]1Cn2c(-c3ccc(F)cc3)cnc2CO1,-35.88,
COc1ccccc1-c1ncc(CN2CCCC(CCC(N)=O)C2)s1 (configuration not stated),-45.2,
Cc1nc(CSCc2ccc(OCC(F)(F)F)nc2)no1,-117.9,
COCCn1ccnc1C1CCCN(c2ncnc3c(C)csc23)C1 (configuration not stated),-130.5,
CS(=O)(=O)NC(=O)c1ccn(-c2ccc(Cl)c(Cl)c2)n1,-100.9,
CCC1CN(Cc2c(O)ccc3oc4c(c23)CCCC4)CCO1 (configuration not stated),59.59,
Cc1ccc(C(=O)N2CCN(c3ccnc4ccsc34)CC2)o1,5.694,
CCCN1CCC(N2CCOC(Cc3cccc(OC)c3)C2)CC1 (configuration not stated),-127.7,
O=C(O)c1nc(SCc2ccc(F)cc2)ncc1Br,-159.2,
Cc1nc(C)n(CC2CCCN2CCCc2nc3ccccc3o2)n1 (configuration not stated),-41.56,
CN1CCC(c2cccc(Cc3ccc(C(F)(F)F)cc3)n2)CC1,50.24,
